# Only a selection was taken, and hits are over-represented in it overall.
# NS1 inh = influenza NS1 inhibition; Potency, µM (doses to about 46.1 µM), without a hit: at the top dose activity, positive = more growth; 270,000 tested, 0.4% active; calls by dose curve; further: actives are rising curves; nearly all actives have a fitted effect of over 50% in size
#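 In this qHTS, NS1 from influenza A is expressed in budding yeast, where it slows growth. Cells are switched from glucose to 2% galactose medium (pH 6.0, -URA), treated with compound, and growth recovery is read at OD600.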
# Cruzain noTriton = inhibitors of Trypanosoma cruzi cruzain without detergent. purified cruzain, Z-FR-AMC fluorescence, no detergent. Potency, µM, without a hit: max response, negative = inhibition, hits mostly inhibitors. P25779. AID 1476. 200,000 tested, 2.3% active;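 further: plate controls were enzyme without inhibitor for no effect and buffer without enzyme for full effect; nearly all actives have a fitted effect of over 40% in size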
# Target sequence (P25779 123-467 limits assumed): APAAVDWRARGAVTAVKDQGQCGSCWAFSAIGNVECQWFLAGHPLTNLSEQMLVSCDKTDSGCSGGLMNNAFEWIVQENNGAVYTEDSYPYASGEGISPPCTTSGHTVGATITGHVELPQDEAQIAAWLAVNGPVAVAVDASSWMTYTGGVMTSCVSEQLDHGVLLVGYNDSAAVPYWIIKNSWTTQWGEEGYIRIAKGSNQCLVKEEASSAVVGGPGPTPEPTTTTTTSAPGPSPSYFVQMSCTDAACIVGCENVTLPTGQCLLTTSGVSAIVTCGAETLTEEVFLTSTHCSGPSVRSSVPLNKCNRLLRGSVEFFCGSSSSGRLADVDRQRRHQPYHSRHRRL
#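 Purified cruzain at 1.5 nM, pre-incubated 15 min with compound at room temperature in 100 mM sodium acetate pH 5.5, 5 mM DTT, 0.00005% Triton X-100. Reaction started with 2 uM Z-FR-AMC; AMC fluorescence increase over 60 s gives rate.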
# Cruzain Triton = inhibitors of Trypanosoma cruzi cruzain with detergent; 200,000 tested, 0.43% active; Potency, µM, for the others: max response, negative = inhibition, actives largely listed as inhibitors; purified cruzain, Z-FR-AMC fluorescence, 0.01% Triton; AID 1478; P25779;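 further: plate controls were neutral wells for no effect and buffer without enzyme for full effect; nearly all actives have a fitted effect of over 40% in size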
#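 Compounds were screened in titration against cruzain (1.5 nM) with 0.01% Triton X-100 to counter colloidal aggregation. Activity was the AMC fluorescence increase over 60 s after adding 2 uM Z-FR-AMC at pH 5.5.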
# * hit, by the source's call; ? = inconclusive; / = no result shown; [ ] = remark or other dose. Unless noted, the call rests on the fitted dose curve; in most records, active means well fitted curve in the direction sought with a large enough effect; inconclusive means small, poorly fitted or top-dose-only effect, or another doubt; inactive means no such curve, though single readings can be large; an effect the other way counts as inactive or inconclusive. Potency means the concentration at half of the fitted maximal effect.
SMILES,NS1 inh,Cruzain noTriton,Cruzain Triton
Cc1nc(N2CCCC2)c2c(C(=O)Nc3cccc(Cl)c3C)c(C)oc2n1,/,26%,-7%
Cc1nc(C)c(-c2ccc(SCC(=O)Nc3cccc(C)c3C)nn2)s1,/,25%,-5%
Cc1ccc(C)c(NC(=O)Cn2c(=O)n(Cc3ccc4c(c3)OCO4)c(=O)c3ccc(C(=O)NC4CCCCC4)cc32)c1,/,-11%,0%
Cc1cc(N)n(Cc2ccc(Cl)cc2)n1,4%,/,/
COc1ccccc1NC(=O)CN1C(=O)C(c2ccc(F)cc2)=NC12CCCCC2,/,-2%,-6%
O=C1[C@@H]2[C@@H](C(=O)N1c1ccc(OCc3ccccc3)cc1)[C@@H]1c3ccccc3[C@@H]2[n+]2ccccc21,10%,-6%,1%
Cc1cc(C)cc(NS(=O)(=O)c2ccc3[nH]cc(C(=O)NCCc4ccccc4)c(=O)c3c2)c1,/,?,-2%
CCN(CC)S(=O)(=O)c1ccc(Cl)c(NC(=O)COc2ccc(OC)cc2[N+](=O)[O-])c1,6%,13µM*,-2%
CNC(=S)NNC(=O)c1oc2nc(-c3ccccc3)cc(C)c2c1N,2%,/,/
COc1ccc(C2CC(c3cccs3)=NN2c2nc(-c3ccccc3)cs2)cc1OC (stereo not drawn),?,7.9µM*,-4%
O=C(c1ccc(Cl)c(Cl)c1)c1cnc(Nc2ccccc2)s1,-7%,20µM*,5%
Cc1ccc(S(=O)(=O)NC(C)(C)CSc2nncn2C)cc1,6%,-2%,2%
Cc1ccc(NC(=O)C(=O)NCC(c2cccnc2)N2CCN(Cc3ccccc3)CC2)cc1Cl (stereo not drawn),/,-9%,-5%
C[C@@H](Cc1ccc(Cl)cc1Cl)NO,-33%,19%,0%
O=C(Oc1oc(-c2ccco2)nc1C=Nc1ccccc1)c1ccoc1,-55%,?,22µM*
CCCn1c(SC(C(=O)Nc2cccc(OC)c2)c2ccccc2)nc2ccccc2c1=O (stereo not drawn),15%,10µM*,-4%
Cc1ccc(N2C(=O)c3cccc4c(Oc5ccccc5[N+](=O)[O-])ccc(c34)C2=O)c(C)c1,16%,25µM*,-7%
CCN(CC)Cc1c(O)ccc2c(C)c(CC(=O)OC)c(=O)oc12,-5%,?,25µM*
O=c1c(CCc2ccccc2)nc2cnc(Nc3ccccc3)nc2n1Cc1cccs1,/,25µM*,4%
Cc1nc2nc(SCC(=O)Nc3cccc(Cl)c3)nn2c(C)c1Cc1ccccc1,/,-12%,0%
CCOC(=O)c1cc(C)n(CCc2ccccc2)c1C,-41%,1%,-4%
Cc1sc(N/N=C/c2cccnc2)nc1-c1ccc(Cl)cc1,13%,16µM*,-7%
COc1cccc(-c2cnc(NCc3ccccc3Cl)n2C)c1,/,1%,0%
COc1ccc(N2C(=O)CS(=O)(=O)C23C(=O)N(Cc2cccc(F)c2)c2ccccc23)cc1OC (stereo not drawn),/,-8%,-4%
COc1cccc2sc(N(Cc3cccnc3)C(=O)c3ccc(S(=O)(=O)N(C)C)cc3)nc12,/,?,-3%
SMILES,NS1 inh,Cruzain noTriton,Cruzain Triton
Cc1ccc(N(C(=O)c2cccc(C)c2)S(=O)(=O)c2ccc(Cl)cc2)cc1,/,?,-3%
CC(C)c1ccc(NC2CCCN(C(=O)CCN3CCOCC3)C2)cc1 (stereo not drawn),1%,/,/
CCc1ccccc1Nc1nn2c(=O)c3ccc(C(=O)NCc4ccccc4OC)cc3nc2s1,/,13µM*,-4%
CN(c1ccc(O)cc1)c1nc(-c2cccs2)cs1,0%,/,/
CC[C@@H]1C(c2cccc(Cl)c2)=NN(c2ccccc2)[C@H]1C(=O)N1CCOC1=O,/,-30%,-1%
CCOC(=O)C(=O)Nc1nc(-c2ccc3c(c2)CCN3C(=O)C2CC2)c(C)s1,9%,/,/
O=c1c2ccccc2n(Cc2cccc(Cl)c2)c(=O)n1CCc1ccccc1,/,-9%,-3%
CC(=O)C1=C(O)C(=O)N(c2ccc(Br)cc2)C1c1cccc([N+](=O)[O-])c1 (stereo not drawn),19%,/,/
COc1ccc(COc2ccc3c(C)cc(=O)oc3c2)cc1,-3%,/,/
O=[N+]([O-])c1ccc(N/N=C/c2c[nH]c3ccccc23)cc1,-54%,25µM*,-4%
CC1CCc2c(sc(NC(=O)CSc3nc4c(c(C(F)(F)F)n3)CCc3ccccc3-4)c2C(N)=O)C1 (stereo not drawn),16%,10µM*,-2%
CC(=O)N1CCc2cc(CNC(=O)Nc3ccc(Br)c(C)c3)ccc21,/,-9%,0%
CCOc1ccc(-c2nc(S(=O)(=O)c3ccccc3)c(NC)o2)cc1,8%,/,/
O=C(c1ccc2c(c1)OCO2)c1cn(Cc2ccc(Cl)cc2)c2ccc(F)cc2c1=O,/,25µM*,-3%
Cc1ccc(C(=O)NC(=S)Nc2ccc(NC(=O)c3cccs3)cc2)cc1[N+](=O)[O-],11%,10µM*,-1%
Cc1ccc(NC(=O)Cn2c(=O)n(Cc3nc(-c4ccccc4)no3)c(=O)c3ccccc32)cc1C,/,-21%,-3%
C=CCN(c1ccccc1OC)S(=O)(=O)c1cccc(C(=O)OCC(=O)c2c[nH]c3ccccc23)c1,-27%,-27%,-3%
Cc1nc(NC(=O)/C=C/c2ccccc2)sc1C(=O)Nc1ccccc1Cl,14%,10µM*,-3%
Cc1ccc(C(=O)NN2C(=O)/C(=C/c3cn(C)c4ccccc34)SC2=S)cc1,18%,10µM*,1%
Brc1ccc(-c2ccc(/C=N/Nc3nc4ccccc4[nH]3)o2)cc1,?,7.9µM*,?
C=CCOC(=O)N[C@@H](c1ccc(Br)cc1)C(C(C)=O)C(C)=O,/,-12%,4%
Cc1cc(OC(C)C(=O)Nc2c(C(=O)c3ccc(F)cc3)oc3ccccc23)ccc1Cl (stereo not drawn),/,-8%,0%
COc1ccc(Cl)cc1Nc1nc(-c2sc(NC(=O)c3ccco3)nc2C)cs1,12%,16µM*,-1%
CCOc1ccc(C(=O)Nc2ccc(NC(=O)c3cccs3)cc2)cc1[N+](=O)[O-],6%,7.9µM*,4%
CC(=O)OC[C@@]12C(=O)[C@@H](O)[C@@H](C)[C@]3(C[C@@H](c4ccoc4)O[C@@H]3OC(C)=O)[C@H]1CCC[C@]21CO1,/,-7%,3%
SMILES,NS1 inh,Cruzain noTriton,Cruzain Triton
CC(C)(C)C1CCC2(CC1)Nc1cccc3cccc(c13)N2,8%,25µM*,-6%
O=C(O)CC(c1ccc(F)cc1F)N1Cc2ccccc2C1=O (stereo not drawn),-2%,/,/
Nc1ccc(-c2ccc(N)c(Cl)c2)cc1Cl,/,-17%,-8%
NS(=O)(=O)c1ccc(N/N=C/c2cn(-c3ccccc3)nc2-c2ccccc2)c([N+](=O)[O-])c1,0%,/,/
CCCCC[C@H](O)/C=C/[C@@H]1[C@@H](C/C=C\CCCC(=O)OC)[C@@H](O)C[C@H]1O,-1%,?,25µM*
COc1ccc(C(=O)NC2CCCCCC2)cc1S(=O)(=O)N1CCCc2ccccc21,6%,-29%,1%
COC(=O)c1ccccc1NC(=O)c1ccc(COc2ccccc2)o1,-14%,-17%,-12%
CCCOc1ccc(-c2nnn(CC(=O)c3c[nH]c4ccccc34)n2)cc1,8%,7.9µM*,2%
CCOC(=O)C1CCN(C(=O)Cn2nc(C)n3c(cc4sccc43)c2=O)CC1,/,-10%,-4%
NC(=S)Nc1nc2ccccc2[nH]c1=O,1%,?,7.9µM*
CCOc1ccccc1N1Cc2cc(C)c(C)cc2C1,13%,25µM*,3%
COc1ccc(NC(=O)NCCC2=CCCCC2)cc1,-7%,/,/

# Source: PubChem BioAssay (National Center for Advancing Translational Sciences (NCATS))
